27 molecules from PubChem BioAssay can be followed below.

Assay [1] in a line: StAR promoter reporter inhibitors, counter-screen for LRH-1 inverse agonist project, cell-based, luminescence, high throughput (AID 651611). To be noted: StAR promoter luciferase reporter counterscreen, at 3.6 µM, hits give high values.
Assay [2] deals with Nuclear receptor subfamily 5 group A member 2 (Homo sapiens) (UniProt O00482). In words: NR5A2 activity suppression in reporter cells – cell-based, luminescence, confirmation (AID 651613; in the data active = inhibition above about 42%;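 note: HEK293T cells co-transfected with LRH-1 and StAR promoter luciferase reporter; 0% = vehicle wells and 100% = parental cells lacking receptor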). The conditions noted are these: cell-based LRH-1 luciferase reporter, inverse agonism; at 3.6 µM; hits give high values.
Chain of Nuclear receptor subfamily 5 group A member 2 (Homo sapiens) (O00482 whole entry, looked up): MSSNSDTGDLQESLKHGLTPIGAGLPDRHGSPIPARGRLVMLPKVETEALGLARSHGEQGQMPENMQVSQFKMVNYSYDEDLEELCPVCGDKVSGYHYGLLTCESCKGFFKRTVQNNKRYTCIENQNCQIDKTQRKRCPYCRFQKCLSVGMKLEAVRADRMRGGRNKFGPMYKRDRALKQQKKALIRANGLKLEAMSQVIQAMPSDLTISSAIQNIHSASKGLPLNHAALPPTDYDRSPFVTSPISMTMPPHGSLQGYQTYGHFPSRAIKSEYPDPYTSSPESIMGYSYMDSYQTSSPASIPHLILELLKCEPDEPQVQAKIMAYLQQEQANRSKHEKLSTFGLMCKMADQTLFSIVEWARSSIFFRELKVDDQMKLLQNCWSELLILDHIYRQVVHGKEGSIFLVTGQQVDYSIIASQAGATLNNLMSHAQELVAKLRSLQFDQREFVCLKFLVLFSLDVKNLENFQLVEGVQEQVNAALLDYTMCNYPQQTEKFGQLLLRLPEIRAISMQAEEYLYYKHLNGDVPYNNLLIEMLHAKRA
Assay [3] deals with Steroidogenic factor 1 (Homo sapiens) (UniProt Q13285). Description: inverse agonism at SF1 nuclear receptor – cell-based, luminescence, high throughput, counter-screen for LRH-1 inverse agonist project (AID 651614; in the data active = inhibition above about 44%;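 note: cells cotransfected with StAR promoter reporter and SF1 expression vector; 0% = vehicle on cells with receptor and 100% = vehicle on cells lacking receptor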). To be noted: cell-based SF1 luciferase reporter, at 3.6 µM, hits give high values.
Chain of Steroidogenic factor 1 (Homo sapiens) (Q13285 whole entry, looked up, the tested form may be a part): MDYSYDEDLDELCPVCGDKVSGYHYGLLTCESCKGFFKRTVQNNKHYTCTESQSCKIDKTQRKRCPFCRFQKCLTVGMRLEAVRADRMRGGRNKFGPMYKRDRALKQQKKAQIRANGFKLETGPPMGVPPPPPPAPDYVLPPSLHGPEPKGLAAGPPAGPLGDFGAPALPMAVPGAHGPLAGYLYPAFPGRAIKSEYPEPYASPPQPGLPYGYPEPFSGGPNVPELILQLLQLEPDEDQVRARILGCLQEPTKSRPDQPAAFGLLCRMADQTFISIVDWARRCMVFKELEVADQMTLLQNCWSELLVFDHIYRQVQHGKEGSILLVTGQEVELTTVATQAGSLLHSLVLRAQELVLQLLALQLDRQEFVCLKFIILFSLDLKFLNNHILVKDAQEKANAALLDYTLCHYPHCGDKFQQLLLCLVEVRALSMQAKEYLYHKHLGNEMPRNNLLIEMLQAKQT
Assay [4] in a line: compounds suppressing VP16-driven luciferase signal – cell-based, luminescence, high throughput, counter-screen for LRH-1 inverse agonist project (AID 651615; in the data active = inhibition above about 33%). To be noted: Gal4-VP16 luciferase reporter cells, at 3.6 µM, hits give high values.

A number with no mark means an inactive call. Active and inactive are the calls of the source. Cut-off read from the data, not from the text of the source, unless noted: active = inhibition above about 28%; inactive = the rest.

Turning to `COc1ccccc1-n1c(SCC(=O)Nc2ccc(F)cc2)nc2c(c1=O)SCC2`, the inhibition is 10.4% in assay [1], 54.9% (active) in assay [2], 55.9% (active) in assay [3] and -9% in assay [4].
The like results for `CCOc1ccc(NC(=O)CSc2nncc(=O)[nH]2)cc1` were, in that order, 8.36%, 63% (active), 57.7% (active) and -11.2%.
The like results for `O=C(Nc1ccc(N2CCN(C(=O)c3cccs3)CC2)cc1)c1ccc([N+](=O)[O-])o1` were, in that order, 43.4% (active), 67.3% (active), 70.4% (active) and 7.47%.
The like results for `Cc1nc(C)c(-c2csc(Nc3cccnc3)n2)s1` were, in that order, -12.1%, 41.5% (active), 35.4% and -47.9%.
Regarding `O=C(c1cccc(Cl)c1)N1CCCC(c2ccc(Cl)cc2)=N1`, the inhibition was 2.78% in assay [1], 49.8% (active) in assay [2], 57.3% (active) in assay [3] and 3.04% in assay [4].
For `C=CCn1c(CCNC(=O)c2cccs2)nnc1SCC(=O)Nc1cccc(Cl)c1C`, in that order: 8.38%, 57.9% (active), 53.4% (active) and 2.77%.
With `O=C(COc1cccc2c1CCNC2=O)Nc1cccc(C(F)(F)F)c1`, the inhibition in assay [1] is 5.78%; in assay [2], 52.5% (active); in assay [3] it was 29.9%; in assay [4] it was -20.7%.
As for `Cc1ccc(NC(=O)CSc2nsc(SCC(=O)Nc3ccc(C)cc3C)c2C#N)c(C)c1`, the inhibition in assay [1] was 13.3%; in assay [2], 46.1% (active); in assay [3] it was 34.5%; in assay [4] it was -0.96%.
For the molecule `COc1cc(N)c(Cl)cc1C(=O)OCC(=O)N1c2ccccc2NC(=O)C1(C)C`, the inhibition in assay [1] is 11.8%; in assay [2], 19.4%; in assay [3], 11.5%; in assay [4] it was -12.3%.
As for `CCOc1ccc(S(=O)(=O)Nc2nc3ccccc3nc2N2CCN(C)CC2)cc1`, the inhibition was -10.8% in assay [1], 27.2% in assay [2], 24.1% in assay [3] and -4.2% in assay [4].
Turning to `Cc1cccc(NC(=O)CSc2nc3[nH]ncc3c(=O)[nH]2)c1C`, the inhibition in assay [1] is 11.6%; in assay [2] it was 56.4% (active); in assay [3], 52.2% (active); in assay [4], -4.74%.
As to `Cc1cc2nc(C3CCCCC3)c(Cc3ccsc3)n2c(C)c1Br`, the inhibition was 4.75% in assay [1], 36.2% in assay [2], 37.7% in assay [3] and 22.4% in assay [4].
For `O=C(CSc1ncnc2c1cnn2Cc1ccccc1)Nc1ccc2c(c1)OCCO2`, in that order: 2.88%, 61.3% (active), 54% (active) and 2.68%.
As for `Cc1ccc(CNC(=O)COc2ccc(C(=O)c3ccc(F)cc3)cc2)cc1`, the inhibition was 17.6% in assay [1], 51% (active) in assay [2], 35.8% in assay [3] and -11.9% in assay [4].
The like results for `O=C(Nc1ccc(Cc2ccncc2)cc1)c1cc(F)c(F)cc1Cl` were, in that order, -0.62%, 44.2% (active), 37.9% and 10.3%.
Regarding `O=C(NCCN1CCOCC1)c1ccc2c(c1)N(Cc1ccccc1F)C(=O)CS2`, the inhibition is 11.1% in assay [1], 42.4% (active) in assay [2], 36.2% in assay [3] and -9.87% in assay [4].
For the molecule `CC(C(=O)OCC(=O)Nc1ccc2c(c1)OCO2)N1C(=O)c2ccccc2C1=O` (stereo not drawn), the inhibition in assay [1] is -2.26%; in assay [2] it was 49.2% (active); in assay [3], 48.2% (active); in assay [4] it was -12.4%.
The like results for `COC(=O)c1c(NC(=O)c2ccc([N+](=O)[O-])o2)sc2c1CCN(C(C)C)C2` were, in that order, 28% (active), 45.3% (active), 44.1% (active) and 0.53%.
`CCn1c(CN2CCN(c3ccc(Cl)cc3)CC2)nc2ccccc21`: the inhibition in assay [1] is 2.05%; in assay [2] it was 46% (active); in assay [3] it was 36.1%; in assay [4], 7.76%.
The like results for `O=C(O)c1c[nH]c2c([N+](=O)[O-])cccc2c1=O` were, in that order, 10.4%, 35.2%, 29.6% and 5.89%.
For `CN(C)c1ccc(S(=O)(=O)N2CCCCC2)cc1NC(=O)CCNC(=O)c1ccc(Cl)cc1`, in that order: 6.54%, 3.72%, 1.24% and -0.3%.
With `CCc1nc(SCC(=O)c2ccccc2)c2ccccc2n1`, the inhibition in assay [1] was 7.58%; in assay [2] it was 45.8% (active); in assay [3], 55.3% (active); in assay [4], -18.1%.
The like results for `CCCCCOc1ccc(Br)cc1CSC(=N)N` were, in that order, 41.5% (active), 99.7% (active), 66.2% (active) and 84% (active).
The like results for `N#CCCn1cc(/C=N/NC(N)=S)c(-c2ccc(-c3ccccc3)cc2)n1` were, in that order, 28.7% (active), 52% (active), 48.6% (active) and -9.84%.
Consider `CS(=O)(=O)c1ccc(Cl)c(NC(=O)Nc2ccccc2)c1`, for which the inhibition in assay [1] is -6.75%; in assay [2] it was 25.1%; in assay [3], 17.5%; in assay [4] it was -2.94%.
Take `Cc1cccc(NC(=O)COC(=O)c2cccs2)c1C`: the inhibition in assay [1] is 0.76%; in assay [2] it was 52.7% (active); in assay [3], 56.8% (active); in assay [4] it was 9.54%.
The like results for `O=C(Nc1ccc(N2CCN(Cc3ccccc3F)CC2)cc1)c1ccc([N+](=O)[O-])o1` were, in that order, 28.7% (active), 70.6% (active), 73.9% (active) and 32.6% (active).
